Screening data: PubChem, National Center for Advancing Translational Sciences (NCATS)
The list is not random: actives were taken first. Their share in the collection is about 9%.
ALDH1A1 inh – ALDH1A1 (human) enzyme inhibition. P00352. Purified ALDH1A1, NADH fluorescence, propionaldehyde substrate. Potency, µM (doses to about 75.3 µM), inactives show at the top dose activity, negative = inhibition, hits mostly inhibitors. 220,000 tested, 7.3% active; active = well fitted inhibition curve with a large enough effect, not every such curve was filed as active; inconclusive = small, poorly fitted or top-dose-only effect, or another doubt; inactive = no such curve, though single readings can be large or run the other way;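 note: plate controls were no enzyme wells and a reference inhibitor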
Target sequence (P00352 whole entry, looked up): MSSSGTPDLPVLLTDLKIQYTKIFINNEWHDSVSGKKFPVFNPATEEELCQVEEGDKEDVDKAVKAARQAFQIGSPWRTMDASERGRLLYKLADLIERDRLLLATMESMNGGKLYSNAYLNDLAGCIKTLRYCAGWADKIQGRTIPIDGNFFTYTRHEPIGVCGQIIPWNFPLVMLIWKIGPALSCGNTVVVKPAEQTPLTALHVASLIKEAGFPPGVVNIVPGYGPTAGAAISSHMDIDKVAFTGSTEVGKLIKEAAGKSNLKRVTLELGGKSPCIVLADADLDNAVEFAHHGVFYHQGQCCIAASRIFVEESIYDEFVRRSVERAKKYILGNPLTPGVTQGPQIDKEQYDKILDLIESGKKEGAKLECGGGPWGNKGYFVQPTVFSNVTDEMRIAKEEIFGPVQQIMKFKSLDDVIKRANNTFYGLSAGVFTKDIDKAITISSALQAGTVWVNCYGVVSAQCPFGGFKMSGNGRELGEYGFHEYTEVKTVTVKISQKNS
Luc counter – counter-screen: inhibitors of Kinase-Glo firefly luciferase. Q27757. Kinase-Glo luciferase, ATP luminescence, 8 min. Potency, µM (series often up to 38.3 µM), inactives show at the highest dose activity change, negative = inhibition, actives largely listed as inhibitors. 200,000 tested, 0.28% active. AID 1379; note: nearly all actives have a fitted effect of over 60% in size
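Recombinant Kinase-Glo luciferase, 10 uM ATP (linear range), luciferin; imidazole pH 7.2 / KCl / MgCl2 / Tween / BSA buffer; 8 min RT; luminescence.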
LMNA splice mod – modulators of lamin A splicing; HeLa LMNA splicing GFP/RFP minigene ratio, 48 h; Potency, µM (highest dose often 46.1 µM), without a hit: at the top dose ratio change, negative = inhibition, most hits filed as inhibitors; 200,000 tested, 0.01% active; AID 1487; active = well fitted inhibition curve with a large enough effect in the signal ratio, with a control signal flat, not every such curve was filed as active; inconclusive = small, poorly fitted or top-dose-only effect, or effect the other way, or a change in a side signal; the % refers to the signal ratio
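S3 HeLa cells stably expressing lamin A-EGFP splicing minigene plus DsRed2, 600 cells/well, 48 h compound exposure at 37C. Laser-scanning cytometry; analysed as GFP (500-530 nm)/RFP (575-640 nm) total intensity ratio; 0.5% DMSO vehicle.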
HPGD block – blocks human HPGD enzyme activity; P15428; purified HPGD, NADH fluorescence kinetic, PGE2 substrate; Potency, µM, for the others: top-dose activity change, negative = inhibition, most hits filed as inhibitors; 150,000 tested, 4.3% active; active = well fitted inhibition curve with a large enough effect, not every such curve was filed as active; inconclusive = small, poorly fitted or top-dose-only effect, or another doubt; inactive = no such curve, though single readings can be large or run the other way
Target sequence (P15428 whole entry, looked up): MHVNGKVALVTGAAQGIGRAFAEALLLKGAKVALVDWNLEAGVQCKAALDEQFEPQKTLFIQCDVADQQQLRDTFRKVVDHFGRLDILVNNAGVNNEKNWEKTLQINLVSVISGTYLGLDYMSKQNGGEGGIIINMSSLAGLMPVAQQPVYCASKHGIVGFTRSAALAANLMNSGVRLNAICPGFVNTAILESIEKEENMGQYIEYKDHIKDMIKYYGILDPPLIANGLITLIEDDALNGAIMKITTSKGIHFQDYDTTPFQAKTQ
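NADH formation kinetics: reaction with 30 uM PGE2 and 1 mM NAD+ (final), 20 nM enzyme, Tris-HCl pH 8 with Tween 20, after 15 min compound preincubation at room temperature. Fluorescence change, last versus first of five reads.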
IMPase Li inh – cell-permeable IMPase inhibitors with lithium potentiation; Potency, µM (highest dose often 59.4 µM), for inactives: at the highest dose activity, negative = IMPase inhibition, actives largely listed as inhibitors; CHO-M1 cells, IP1 TR-FRET (IP-One), carbachol + lithium; 210,000 tested, 0.35% active; AID 1457;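 note: IP1 builds up when IMPase is blocked and the TR-FRET signal falls; plate controls were basal vehicle for no effect and high inhibitor control for full effect; nearly all actives have a fitted effect of over 50% in size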
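IP1 accumulation measured by competitive TR-FRET in lysed CHO-M1 cells after 30 min compound exposure at 37C, with a small lithium addition to potentiate weak responses. Hill-equation AC50 from ratio and donor-channel data.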
Starred values were filed as active, the others as inactive; ! = a repeat was not active; [ ] = another dose, or the depositor's remark. Unless noted, calls come from the whole dose curve; as a rule, active = well fitted curve in the direction sought with a large enough effect; inconclusive = small, poorly fitted or top-dose-only effect, or another doubt; inactive = no such curve, though single readings can be large; an effect the other way counts as inactive or inconclusive. Unless noted, % is set by controls: 0 for no effect and ±100 for the full control effect; potency is the fitted concentration of half-maximal effect.

What do the screens show for `Cc1ccc2[nH]c(-c3ccc(F)cc3F)cc(=O)c2c1`?
ALDH1A1 inh: inconclusive; Luc counter: -3%[39.9 µM]; HPGD block: inconclusive; IMPase Li inh: -12%

How did CC(=O)OC1CC[C@]2(C)C(CC[C@@]3(C)C2C(=O)C=C2C4C(C)C(C)CC[C@@]4(C(=O)O)CCC23C)C1(C)C (some centres undefined) do in these assays?
ALDH1A1 inh: 10%; Luc counter: -2%; LMNA splice mod: inconclusive; HPGD block: 0%; IMPase Li inh: 2%

What do the screens show for `CCn1c(CCn2c3ccccc3c3ccccc32)n[nH]c1=S`?
ALDH1A1 inh: 28µM*; Luc counter: 2%; LMNA splice mod: inconclusive; HPGD block: inconclusive; IMPase Li inh: 2%

Results for Cc1cc([N+](=O)[O-])ccc1NC(=O)C(C)N1CCN(c2ccccn2)CC1 (centres undefined) ?
ALDH1A1 inh: 0%; Luc counter: -6%; LMNA splice mod: 5%[46 µM]; IMPase Li inh: 19%

Results for CCOC(=O)/C(=C\c1ccc(OC(F)F)cc1)C1=Nn2c(nnc2-c2ccc(Cl)cc2)SC1 ?
ALDH1A1 inh: 14µM*; Luc counter: 3%; LMNA splice mod: inconclusive; HPGD block: 14µM*; IMPase Li inh: 16%

Results for COc1ccc2c(c1)C(=O)C(=O)N2 ?
ALDH1A1 inh: 22µM*; Luc counter: -8%; LMNA splice mod: -14%; HPGD block: -15%; IMPase Li inh: 11%

What do the screens show for `CC1=C(C(=O)Nc2ccccc2)C2(CCCCC2)C(C#N)=C(S)N1`?
ALDH1A1 inh: 20µM*; Luc counter: -2%; LMNA splice mod: -3%; HPGD block: 25µM*; IMPase Li inh: 5%[38.3 µM]

What do the screens show for `COc1ccc2c(c1)c(CC(=O)O)c(C)n2Cc1ccc(Cl)cc1`?
ALDH1A1 inh: 25µM*; Luc counter: -12%; LMNA splice mod: inconclusive; HPGD block: -17%; IMPase Li inh: 16%

What do the screens show for `Cc1ccccc1N/N=C1\CCCNC1=O`?
ALDH1A1 inh: 10µM*; Luc counter: -8%; LMNA splice mod: -3%; HPGD block: 22µM*; IMPase Li inh: 3%[38.3 µM]

What do the screens show for `O=C(On1c(-c2ccccc2)nc2ccccc2c1=O)c1ccco1`?
ALDH1A1 inh: 8.9µM*; Luc counter: -3%; LMNA splice mod: 10%; HPGD block: inconclusive; IMPase Li inh: 2%[38.3 µM]

What do the screens show for `CNc1ncnc2c1ncn2[C@H]1C[C@H](O)[C@@H](CO)O1`?
ALDH1A1 inh: 8%; IMPase Li inh: 3%

Results for N=C1C(c2nc3ccccc3c(=O)[nH]2)=C(O)CN1CCc1ccccc1 ?
ALDH1A1 inh: inconclusive; Luc counter: 16%; LMNA splice mod: -6%; HPGD block: inconclusive; IMPase Li inh: 11µM*

Results for CN1CCN(c2nc3c(c(=O)[nH]c(=O)n3C)n2CCCSc2ncccn2)CC1 ?
ALDH1A1 inh: inconclusive; Luc counter: 11%; LMNA splice mod: 0%; HPGD block: -7%; IMPase Li inh: -5%[38.3 µM]

How did CCOC(=O)C(Cc1ccccc1)c1ccnc2ncnn12 (centres undefined) do in these assays?
ALDH1A1 inh: -11%; Luc counter: 0%; LMNA splice mod: -4%[46 µM]; IMPase Li inh: 3%

What do the screens show for `COc1ccc(N2CC(NC(=O)C3CCCCC3)CC2=O)cc1` (centres undefined)?
LMNA splice mod: 9%[46 µM]

Results for O=C1OC(c2ccccc2)/C(=C(/O)c2ccccc2)C1=O (centres undefined) ?
ALDH1A1 inh: 0.79µM*; Luc counter: 2%; LMNA splice mod: 8%; HPGD block: -18%; IMPase Li inh: inconclusive

What do the screens show for `C/C(=N\NC(=O)c1cccnc1)c1c(O)cc(C)oc1=O`?
ALDH1A1 inh: 25µM*; Luc counter: -6%; LMNA splice mod: 1%; HPGD block: -18%; IMPase Li inh: -1%

How did CCCn1c(O)c(C=Nc2ccccc2)sc1=S do in these assays?
ALDH1A1 inh: 14µM*; Luc counter: 0%; LMNA splice mod: -4%[46 µM]; IMPase Li inh: 13%

What do the screens show for `CCOC(=O)c1cc(-c2ccccc2)sc1NC(=O)COC(=O)c1cccc(S(N)(=O)=O)c1`?
ALDH1A1 inh: 5%; Luc counter: 2%; LMNA splice mod: -29%[46 µM]; IMPase Li inh: 2%

How did CC1Cc2cc(S(=O)(=O)NCCc3ccccc3)ccc2N1C(=O)C1CCC1 (centres undefined) do in these assays?
LMNA splice mod: -8%[46 µM]

How did Cc1cccc(C)c1NC(=O)C(c1ccccc1)N1CCOCC1 (centres undefined) do in these assays?
ALDH1A1 inh: 8%; Luc counter: -1%; LMNA splice mod: -13%; HPGD block: -6%; IMPase Li inh: -2%

Results for Cc1cccc(N2C(=O)/C(=C\c3ccc(OC(F)F)cc3)c3ccccc3C2=O)c1 ?
ALDH1A1 inh: inconclusive; Luc counter: -2%; LMNA splice mod: -8%; HPGD block: 10µM*; IMPase Li inh: 0%

Results for Cc1ccc(NC(=O)c2cccc(Cl)c2)nc1 ?
ALDH1A1 inh: inconclusive; Luc counter: 11µM*; LMNA splice mod: -4%; HPGD block: -27%; IMPase Li inh: -9%[38.3 µM]

How did COC(=O)c1ccc(NC(=O)C2C3CCC(C3)C2C(=O)O)cc1 (centres undefined) do in these assays?
ALDH1A1 inh: inconclusive; Luc counter: 1%; LMNA splice mod: 5%; HPGD block: -14%; IMPase Li inh: -6%[38.3 µM]

Results for O=C(N1CCN(Cc2ccccc2)CC1)C12CC3CC(CC(C3)C1)C2 ?
ALDH1A1 inh: 6.3µM*; Luc counter: 0%; LMNA splice mod: -24%; HPGD block: -3%; IMPase Li inh: 6%

What do the screens show for `CC/C=C\C/C=C\C/C=C\C/C=C\C/C=C\C/C=C\CCC(=O)O[C@H](COCCCCCCCCCCCCCCCC)COP(=O)([O-])OCC[N+](C)(C)C`?
ALDH1A1 inh: 1%; Luc counter: -1%; HPGD block: -5%; IMPase Li inh: -11%

Results for CCOc1ccc(NC(=O)CC)cc1 ?
ALDH1A1 inh: 13%; Luc counter: 1%; LMNA splice mod: -9%[46 µM]; IMPase Li inh: 0%

Results for O=C(COc1ccc(Cl)cc1)NCC(=O)N/N=C/c1cccs1 ?
ALDH1A1 inh: inconclusive; Luc counter: -3%; IMPase Li inh: -3%

What do the screens show for `CCN(CC)C(=O)CN(c1ccc(C)cc1)S(=O)(=O)c1ccc(SC)cc1`?
ALDH1A1 inh: 14µM*; Luc counter: -2%; LMNA splice mod: 8%; HPGD block: -8%; IMPase Li inh: 1%[38.3 µM]

How did O=C(CSc1ncnc2nc[nH]c12)c1ccccc1 do in these assays?
ALDH1A1 inh: 28µM*!; Luc counter: -5%[7.66 µM]; LMNA splice mod: inconclusive; HPGD block: 28µM*!; IMPase Li inh: -11%

How did Cc1ccc(C#N)c(SCc2ccccc2[N+](=O)[O-])n1 do in these assays?
ALDH1A1 inh: inconclusive; Luc counter: 0%; LMNA splice mod: -10%; HPGD block: -12%; IMPase Li inh: 3%
